14-3-3g Raf: alters human 14-3-3 gamma binding to Raf peptide; FP, 14-3-3gamma / TMR-pS259-Raf peptide binding; P61981; inhibition, % at 40 µM; actives 0.19% (n = 160,000); in the data active = inhibition above about 30%;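 also: 0% = protein plus tracer without compound and 100% = blank with tracer alone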
Target sequence (P61981 whole entry, looked up): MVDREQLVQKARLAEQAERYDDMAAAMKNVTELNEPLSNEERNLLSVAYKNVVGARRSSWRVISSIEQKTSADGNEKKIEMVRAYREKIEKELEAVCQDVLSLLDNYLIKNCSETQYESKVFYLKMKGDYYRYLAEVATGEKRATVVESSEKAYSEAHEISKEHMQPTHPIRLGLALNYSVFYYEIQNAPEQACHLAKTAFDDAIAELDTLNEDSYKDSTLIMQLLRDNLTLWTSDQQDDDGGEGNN
An asterisk follows results filed as active; + = active, no number; ! = not active in a repeat. This is one part of a sample in which hits are shown more often than they occur.

SMILES	14-3-3g Raf
Cc1ccc2cc3cc(C(=O)NC4CC4)oc3nc2c1	36*
CSc1nnc2c(n1)OC(c1ccccc1Br)Nc1ccccc1-2 (stereo not given)	41*
O=C(NC1CC1)c1cccnc1SCc1cccc(F)c1	3
CCOc1ccc(-c2nnc(Nc3ccc(OC)cc3)c3ccccc23)cc1	-1
CC1(C)CC(=S)C=C(N2CCCCC2)C1	125*
O=c1[nH]cc(NCCO)c(=O)[nH]1	31*
O=C1c2ccccc2-c2c(Nc3ccccc3)c(=O)[nH]c3cccc1c23	92*
CCOC(=O)c1ccc(N2C(=O)c3cccc4c(Cl)ccc(c34)C2=O)cc1	-41
Nc1cc2c3c(cccc3n1)C(=O)c1ccccc1-2	73*
CCC1CCC2(CC1)SCC(=O)N2c1ccc(F)cc1 (stereo not given)	7
CCCn1cnc2sc(C(=O)N3CCN(c4ccc(F)cc4)CC3)c(C)c2c1=O	-9
Cc1ccc(-c2noc(CCC(=O)N3CCC(Cc4ccccc4)CC3)n2)cc1	1
Cc1c(C(=O)Nc2ccccc2C(F)(F)F)sc2ncnc(N3CCCCC3C)c12 (stereo not given)	3
CN1C(=O)c2cccc3c(N4CCOCC4)ccc(c23)C1=O	-5
O=C(CSc1nc2ccsc2c(=O)n1Cc1ccccc1Cl)NC1CCCC1	-5
Cc1ccccc1Cn1c(CCNC(=O)c2ccc(F)cc2)nc2ccccc21	32*
Cc1ccccc1Nc1ccc2noc3c2c1C(=O)c1ccccc1-3	-223
CCOc1ccccc1N1C(=O)C2C(c3ccc(Cl)cc3)OC3(C(=O)c4ccccc4C3=O)C2C1=O (stereo not given)	2
CCSc1c(C(N)=O)ccc2c1C(=O)c1ccccc1C2=O	-42
Cc1cc(Br)c(O)c(C=Nc2ccc(N3CCOCC3)cc2)c1	-83
COc1ccc(Cl)cc1-n1c(C=Cc2cccc([N+](=O)[O-])c2)nc2ccccc2c1=O	-10
CCOc1cc(C2C3=C(CCCC3=O)N(CC)C3=C2C(=O)CCC3)ccc1O	5
CN(C(=O)c1cc2c(=O)oc3ccccc3c2s1)c1ccccc1Cl	3
Cc1cccc(C(=O)Nc2ccc(O)cc2)c1	2
Cc1ccccc1CS(=O)(=O)Cc1ccc(C(=O)NCc2ccco2)o1	1
SMILES	14-3-3g Raf
COc1ccc(C(C)=O)c2c(O)cccc12	3
COC(=O)C1=C(C)NC(C)=C(C(=O)OC)C1c1ccc(-c2ccc(Cl)cc2)o1	-21
CCOC(=O)c1c(N=c2oc3ccc(Cl)cc3cc2C(N)=O)sc2c1CCCC2	-130
O=C1CN(C(=O)C2CCCCC2)C(c2ccc(F)cc2)c2cc(Cl)ccc2N1 (stereo not given)	-11
C=CCN(c1ccccc1)S(=O)(=O)c1ccc2[nH]cc(C(=O)NCc3ccccn3)c(=O)c2c1	0
CC(C)Cn1c(C=Cc2ccc(Cl)cc2)nc2ccccc21	-8
Cc1nc2ccccc2c(C(=O)O)c1C(=O)O	-3
CCCc1sc(Nc2ccccc2OC)nc1-c1ccccc1	0
CCOc1ccc(NC(=O)c2cc3cc(OC)ccc3oc2=O)cc1	-3
Cn1c(=O)c(NCCO)c2c3c(cccc31)C(=O)c1ccccc1-2	168*
O=C(O)CC(C(=O)OC1CCCCC1)N1CCOCC1 (stereo not given)	3
Cc1ccc2cc3cc(C(=O)N4CCC(C)CC4)oc3nc2c1	-6
COC(=O)Oc1ccc2c(=O)c(Oc3cccc(C)c3)c(C(F)(F)F)oc2c1	-4
Cc1nc(N=Nc2ccc(C(=O)O)cc2)c(COP(=O)(O)O)c(C=O)c1O	69*
O=C(c1ccc(Cl)cc1)N1N=C2CCCCC2C1(O)C(F)(F)F (stereo not given)	5
O=C1CSC(c2cccc(F)c2)N1c1ccc(Oc2ccc(Cl)cc2)cc1 (stereo not given)	-4
CCSc1nnc2c(n1)OC(c1ccc(C(=O)O)cc1)Nc1ccccc1-2 (stereo not given)	3
COc1ccc(C(=O)COC(=O)c2ccc(N3C(=O)C4CC=CCC4C3=O)cc2)cc1[N+](=O)[O-] (stereo not given)	-1
CSc1nc2c(c(=O)[nH]1)C(c1ccncc1)C1=C(CC(C)(C)CC1=O)N2 (stereo not given)	-3
Cc1cc([N+](=O)[O-])nn1CC(=O)O	1
CC(=O)Nc1cc(C(=O)N2CCCCCC2)ccc1Sc1ccc(F)cc1	-9
CNc1ccc2nc3ccccc3[n+](CCO)c2c1	67*
O=c1cc(CNC2CCCCC2)c2ccccc2[nH]1	-10
CCCCCCSc1nnc2c(n1)OC(c1cccnc1)Nc1ccccc1-2 (stereo not given)	68*
CCOC(=O)C(CC)Sc1nc2c(cnn2-c2ccc(Cl)cc2)c(=O)[nH]1 (stereo not given)	17
SMILES	14-3-3g Raf
COc1ccc2c3c(cccc13)OCC2=O	-4
Fc1ccc(-c2cnc3ccccc3n2)cc1	-9
Cc1ccc(-c2csc3ncn(Cc4csc(-c5ccc(Cl)cc5)n4)c(=O)c23)cc1	-3
O=[N+]([O-])c1cc(Cl)cc(C=Nc2ccc(Cl)c(-c3nc4ccccc4o3)c2)c1O	-21
Cc1cc(-c2nc(-c3cccnc3)no2)ccc1[N+](=O)[O-]	-13
CCOC(=O)c1ccc(-n2c(C=Cc3ccc([N+](=O)[O-])o3)nc3ccccc3c2=O)cc1	-51
CCCCSc1nnc2c(n1)OC(c1cccc(OC)c1OC)Nc1ccccc1-2 (stereo not given)	10
CCc1cc2c(=O)c(Oc3ccccc3)c(C(F)(F)F)oc2cc1OC	-46
NS(=O)(=O)c1ccc(CCNC(=O)c2cccn3c(=O)c4cc5ccccc5cc4nc23)cc1	91*
CCN1C(=O)c2cccc3c(S(=O)(=O)N4CCCC4)ccc1c23	8
O=C(O)c1cc(-c2ccc(F)cc2)nc2ccccc12	2
CSc1nnc2c(n1)OC(c1ccccc1F)Nc1ccc(Br)cc1-2 (stereo not given)	-117
Cc1c(Cl)c(C)c([N+](=O)[O-])c(O)c1C=Nc1cccc(C(=O)O)c1	19
O=C(O)c1ccc2c(c1NCCO)C(=O)c1ccccc1C2=O	31*
Cc1cc(Br)ccc1NC(=O)CCNC(=O)Cn1cnc2sc3c(c2c1=O)CCCC3	2
O=C(CSc1nc2ccccc2c2nc(CCc3c[nH]c4ccccc34)nn12)c1ccc(F)cc1	-1
CCSc1nnc2c(n1)OC(c1ccc3ccccc3c1)Nc1ccccc1-2 (stereo not given)	139*
CCOC(=O)C1=C(C)NC2=C(C(=O)CC(C)(C)C2)C1c1ccc(OC(C)=O)cc1 (stereo not given)	-15
Cc1ccc(N=Cc2cc(Cl)cc([N+](=O)[O-])c2O)cc1Cl	42*
C=CCSc1nnc2c(n1)OC(c1ccc(OC)c(OC)c1)Nc1ccccc1-2 (stereo not given)	-4
O=C(Nc1cccc(C(F)(F)F)c1)c1ccc(Br)c([N+](=O)[O-])c1	73*
CCN1C(=O)c2ccc(S(=O)(=O)N3CCCCCC3)c3cccc1c23	1

Bioassay records: PubChem BioAssay, Emory University Molecular Libraries Screening Center
